Reference: the supplement of paper PMC10849652
Targets with a hit are over-represented here; the source holds about 8,800 in all. About 0.5% of all pairs of compound and target were hits. A number with no mark means an inactive call.

Key:
Assay in all cases: log2 fold change, soluble protein after heating vs DMSO (PISA); higher = thermal stabilisation; K562 lysate, 10 uM; active = over 0.2 and 3.5 SD of the protein, either way, in both replicates (recomputed)
[1] = compound: NCC(=O)Nc1ccc(-n2nc(C(F)(F)F)cc2-c2ccc3c(ccc4ccccc43)c2)cc1
Summary of the method: (§1)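 Quantification was by TMTpro 16plex LC-MS/MS with equalised channel sums, applied to the supernatant after 21,000xg for 90 min. Samples were crude K562 extract at 1 mg/mL protein in PBS pH 7.4 with 1 mM MgCl2, treated with 10 μM compound for 30 min, heated for 3 min across 48°C-58°C, pooled and brought to 0.5% NP-40 at 4°C. Values are log-two fold changes in thermal stability relative to solvent controls, from duplicates.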

vorinostat = compound: O=C(CCCCCCC(=O)Nc1ccccc1)NO [vorinostat]
Summary of the method: as §1

silmitasertib = compound: O=C(O)c1ccc2c(c1)nc(Nc1cccc(Cl)c1)c1ccncc12 [silmitasertib]
Summary of the method: as §1

[2] = compound: O=C1NC(=O)C(c2cnc3ccccn23)=C1c1cn2c3c(cc(F)cc13)CN(C(=O)N1CCCCC1)CC2
Summary of the method: as §1

entospletinib = compound: c1cn2cc(-c3ccc4cn[nH]c4c3)nc(Nc3ccc(N4CCOCC4)cc3)c2n1 [entospletinib]
Summary of the method: as §1

Chain of UniProt Q9NRX6 (Q9NRX6 whole entry, looked up): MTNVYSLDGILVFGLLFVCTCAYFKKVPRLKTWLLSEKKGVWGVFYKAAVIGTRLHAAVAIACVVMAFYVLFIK
Chain of UniProt Q5BVD1 (Q5BVD1 whole entry, looked up): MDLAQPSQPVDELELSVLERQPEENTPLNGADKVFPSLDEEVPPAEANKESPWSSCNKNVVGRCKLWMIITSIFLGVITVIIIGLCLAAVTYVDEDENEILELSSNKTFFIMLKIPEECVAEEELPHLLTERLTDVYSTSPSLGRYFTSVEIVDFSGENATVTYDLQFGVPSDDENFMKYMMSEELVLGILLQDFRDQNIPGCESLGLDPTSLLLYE
Chain of UniProt Q9Y5K5 (Q9Y5K5 whole entry, looked up): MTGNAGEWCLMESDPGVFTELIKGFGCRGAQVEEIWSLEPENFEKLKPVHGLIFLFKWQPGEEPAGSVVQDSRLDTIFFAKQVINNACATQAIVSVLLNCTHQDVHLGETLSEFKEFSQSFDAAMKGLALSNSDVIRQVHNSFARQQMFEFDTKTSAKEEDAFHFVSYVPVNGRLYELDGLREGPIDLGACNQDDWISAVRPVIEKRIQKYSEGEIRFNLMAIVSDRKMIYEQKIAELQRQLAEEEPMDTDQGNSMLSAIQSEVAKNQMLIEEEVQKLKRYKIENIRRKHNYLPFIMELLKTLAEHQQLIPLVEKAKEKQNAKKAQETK
Chain of UniProt Q9H497 (Q9H497 whole entry, looked up): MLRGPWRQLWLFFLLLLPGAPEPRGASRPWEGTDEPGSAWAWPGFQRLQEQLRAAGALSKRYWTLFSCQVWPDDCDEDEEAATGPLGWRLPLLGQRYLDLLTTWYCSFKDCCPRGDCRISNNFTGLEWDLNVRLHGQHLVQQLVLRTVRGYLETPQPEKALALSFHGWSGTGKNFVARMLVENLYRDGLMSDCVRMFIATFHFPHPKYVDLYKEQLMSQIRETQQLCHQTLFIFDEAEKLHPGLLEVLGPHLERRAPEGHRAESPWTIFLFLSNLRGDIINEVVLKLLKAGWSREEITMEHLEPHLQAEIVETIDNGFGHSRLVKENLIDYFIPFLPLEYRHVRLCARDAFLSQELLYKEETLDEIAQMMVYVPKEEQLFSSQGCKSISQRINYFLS
Chain of UniProt P09493 (P09493 whole entry, looked up): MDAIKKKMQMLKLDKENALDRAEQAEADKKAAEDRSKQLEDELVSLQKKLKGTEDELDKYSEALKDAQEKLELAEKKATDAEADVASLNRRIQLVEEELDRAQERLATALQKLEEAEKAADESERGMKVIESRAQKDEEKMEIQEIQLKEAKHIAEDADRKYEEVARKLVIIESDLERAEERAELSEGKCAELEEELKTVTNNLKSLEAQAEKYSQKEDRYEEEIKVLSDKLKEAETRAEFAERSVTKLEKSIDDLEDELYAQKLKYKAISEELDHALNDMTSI
Chain of UniProt P42167 (P42167 whole entry, looked up): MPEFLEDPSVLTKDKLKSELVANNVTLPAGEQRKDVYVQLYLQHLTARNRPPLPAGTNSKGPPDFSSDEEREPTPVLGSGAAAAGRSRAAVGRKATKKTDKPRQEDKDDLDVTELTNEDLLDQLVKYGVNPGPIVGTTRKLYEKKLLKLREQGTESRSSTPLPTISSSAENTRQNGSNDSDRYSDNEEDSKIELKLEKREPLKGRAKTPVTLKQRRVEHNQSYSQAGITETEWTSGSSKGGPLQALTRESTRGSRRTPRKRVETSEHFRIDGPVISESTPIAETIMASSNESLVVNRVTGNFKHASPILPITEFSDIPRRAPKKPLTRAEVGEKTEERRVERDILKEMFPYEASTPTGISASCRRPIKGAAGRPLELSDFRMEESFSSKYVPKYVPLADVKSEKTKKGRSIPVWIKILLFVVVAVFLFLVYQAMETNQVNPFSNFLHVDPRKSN
Chain of UniProt Q9H4B7 (Q9H4B7 whole entry, looked up): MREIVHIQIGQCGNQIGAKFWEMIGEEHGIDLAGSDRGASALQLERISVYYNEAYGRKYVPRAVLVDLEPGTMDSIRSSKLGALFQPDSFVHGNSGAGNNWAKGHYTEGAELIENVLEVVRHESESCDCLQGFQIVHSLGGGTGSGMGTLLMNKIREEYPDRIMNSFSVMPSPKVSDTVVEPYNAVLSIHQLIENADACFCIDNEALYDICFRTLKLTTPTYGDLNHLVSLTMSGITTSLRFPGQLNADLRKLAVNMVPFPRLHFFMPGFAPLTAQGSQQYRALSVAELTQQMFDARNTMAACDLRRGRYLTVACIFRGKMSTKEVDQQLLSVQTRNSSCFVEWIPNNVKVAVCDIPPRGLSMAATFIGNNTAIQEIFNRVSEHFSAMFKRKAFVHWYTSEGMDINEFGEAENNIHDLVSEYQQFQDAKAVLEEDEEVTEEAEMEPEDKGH
Chain of UniProt Q9UPN9 (Q9UPN9 whole entry, looked up): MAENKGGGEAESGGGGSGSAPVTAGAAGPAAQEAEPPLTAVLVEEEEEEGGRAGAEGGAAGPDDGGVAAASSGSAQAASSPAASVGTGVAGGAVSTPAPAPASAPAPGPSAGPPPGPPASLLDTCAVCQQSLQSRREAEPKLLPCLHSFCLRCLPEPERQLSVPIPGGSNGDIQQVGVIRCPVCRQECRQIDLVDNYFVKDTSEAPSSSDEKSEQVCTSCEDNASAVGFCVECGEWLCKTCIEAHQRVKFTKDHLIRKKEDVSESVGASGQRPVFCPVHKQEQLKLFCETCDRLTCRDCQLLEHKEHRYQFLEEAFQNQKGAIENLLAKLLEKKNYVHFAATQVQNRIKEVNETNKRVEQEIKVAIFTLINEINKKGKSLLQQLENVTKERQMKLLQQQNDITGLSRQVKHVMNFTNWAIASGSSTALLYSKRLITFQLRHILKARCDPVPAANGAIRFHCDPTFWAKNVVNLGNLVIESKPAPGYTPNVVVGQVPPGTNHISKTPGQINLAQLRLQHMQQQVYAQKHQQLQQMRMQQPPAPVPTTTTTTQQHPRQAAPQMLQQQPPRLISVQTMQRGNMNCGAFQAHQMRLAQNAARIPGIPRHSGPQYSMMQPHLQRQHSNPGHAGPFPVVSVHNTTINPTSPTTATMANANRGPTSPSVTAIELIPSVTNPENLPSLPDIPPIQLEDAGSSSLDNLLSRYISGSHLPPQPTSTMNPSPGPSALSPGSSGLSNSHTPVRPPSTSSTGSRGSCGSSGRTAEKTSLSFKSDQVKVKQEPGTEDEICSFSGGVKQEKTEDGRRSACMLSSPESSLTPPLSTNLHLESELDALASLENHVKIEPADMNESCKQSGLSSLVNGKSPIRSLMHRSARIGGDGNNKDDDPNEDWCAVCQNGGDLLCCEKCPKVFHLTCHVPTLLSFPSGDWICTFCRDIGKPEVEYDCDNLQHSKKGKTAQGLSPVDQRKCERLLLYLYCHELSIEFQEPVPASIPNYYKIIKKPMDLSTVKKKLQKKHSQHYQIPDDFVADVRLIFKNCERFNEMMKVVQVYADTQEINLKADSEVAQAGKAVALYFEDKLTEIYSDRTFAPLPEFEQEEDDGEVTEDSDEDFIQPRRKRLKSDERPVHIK
Chain of UniProt Q8N0Z6 (Q8N0Z6 whole entry, looked up): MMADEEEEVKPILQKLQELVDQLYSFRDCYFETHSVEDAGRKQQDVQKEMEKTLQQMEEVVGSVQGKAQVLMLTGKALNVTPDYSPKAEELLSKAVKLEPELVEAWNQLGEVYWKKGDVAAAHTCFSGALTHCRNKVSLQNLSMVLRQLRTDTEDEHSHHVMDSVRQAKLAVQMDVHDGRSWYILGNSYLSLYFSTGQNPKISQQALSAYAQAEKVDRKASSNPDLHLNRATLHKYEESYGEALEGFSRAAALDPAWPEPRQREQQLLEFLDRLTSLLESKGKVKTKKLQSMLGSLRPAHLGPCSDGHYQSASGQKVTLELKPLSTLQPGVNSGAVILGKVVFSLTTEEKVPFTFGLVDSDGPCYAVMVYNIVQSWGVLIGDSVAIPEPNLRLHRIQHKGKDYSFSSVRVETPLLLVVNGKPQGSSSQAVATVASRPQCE
Chain of UniProt Q9NUJ3 (Q9NUJ3 whole entry, looked up): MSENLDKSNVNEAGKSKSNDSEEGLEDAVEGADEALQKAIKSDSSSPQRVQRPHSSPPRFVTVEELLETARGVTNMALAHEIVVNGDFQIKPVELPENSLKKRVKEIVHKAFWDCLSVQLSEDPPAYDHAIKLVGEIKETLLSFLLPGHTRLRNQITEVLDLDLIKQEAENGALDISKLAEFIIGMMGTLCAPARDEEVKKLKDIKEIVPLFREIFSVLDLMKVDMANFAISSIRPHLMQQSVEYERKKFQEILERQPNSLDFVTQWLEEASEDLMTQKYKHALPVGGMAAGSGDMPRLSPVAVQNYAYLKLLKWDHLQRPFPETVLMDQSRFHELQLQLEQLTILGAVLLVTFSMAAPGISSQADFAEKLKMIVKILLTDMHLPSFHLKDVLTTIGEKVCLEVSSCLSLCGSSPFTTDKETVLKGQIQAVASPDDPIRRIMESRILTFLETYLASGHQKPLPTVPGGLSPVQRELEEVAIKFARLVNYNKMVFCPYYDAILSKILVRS
Chain of UniProt P61960 (P61960 whole entry, looked up): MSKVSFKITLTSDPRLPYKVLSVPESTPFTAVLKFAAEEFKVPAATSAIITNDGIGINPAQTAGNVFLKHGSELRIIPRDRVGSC
Chain of UniProt Q5JUR7 (Q5JUR7 whole entry, looked up): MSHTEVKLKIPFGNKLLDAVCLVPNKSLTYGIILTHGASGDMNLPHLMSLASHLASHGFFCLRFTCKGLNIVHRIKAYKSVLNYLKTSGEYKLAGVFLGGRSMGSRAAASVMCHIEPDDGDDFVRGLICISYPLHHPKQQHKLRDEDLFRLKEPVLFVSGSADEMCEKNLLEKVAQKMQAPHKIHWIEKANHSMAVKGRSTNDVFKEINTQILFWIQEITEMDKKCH
Chain of UniProt Q9P0S9 (Q9P0S9 whole entry, looked up): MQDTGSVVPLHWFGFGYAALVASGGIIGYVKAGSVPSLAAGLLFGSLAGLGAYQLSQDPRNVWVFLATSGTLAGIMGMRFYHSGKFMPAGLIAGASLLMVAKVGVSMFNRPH
Chain of UniProt Q9BZL1 (Q9BZL1 whole entry, looked up): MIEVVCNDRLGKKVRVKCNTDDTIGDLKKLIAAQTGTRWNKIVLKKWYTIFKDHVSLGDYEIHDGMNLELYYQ

| Target | log2 fold change [1] | log2 fold change (vorinostat) | log2 fold change (silmitasertib) | log2 fold change [2] | log2 fold change (entospletinib) |
| --- | --- | --- | --- | --- | --- |
| TRAF2 isoform 2 (UniProt Q12933) | 0.014 | -0.269 (active) | 0.024 | 0.031 | 0.005 |
| TTC27 (UniProt Q6P3X3) | -0.027 | -0.403 (active) | 0.053 | -0.06 | -0.002 |
| TUBB1 (UniProt Q9H4B7) | -0.038 | -0.326 (active) | -0.003 | 0.033 | 0.011 |
| TMEM87B (UniProt Q96K49) | -0.024 | 0.018 | 0.026 | -0.037 | -0.097 |
| TTC12 isoform 2 (UniProt Q9H892) | -0.01 | -0.163 | 0.078 | -0.058 | -0.03 |
| TUBB4B (UniProt P68371) | 0.014 | -0.712 (active) | 0.024 | -0.001 | 0.005 |
| TTC5 (UniProt Q8N0Z6) | -0.003 | -0.257 (active) | -0.029 | -0.018 | 0.051 |
| THEMIS2 (UniProt Q5TEJ8) | -0.029 | -0.315 (active) | 0.069 | 0.059 | -0.007 |
| UFM1 (UniProt P61960) | -0.247 | 0.036 | -0.074 | -0.109 | -0.011 |
| TOX4 (UniProt O94842) | -0.021 | -0.018 | -0.037 | -0.025 | -0.006 |
| TELO2 (UniProt Q9Y4R8) | 0.003 | -0.361 (active) | 0.117 | 0.011 | 0.011 |
| UBP1 (UniProt Q9NZI7) | -0.002 | -0.182 | 0.008 | -0.01 | -0.002 |
| TESC (UniProt Q96BS2) | -0.036 | 0.058 | 0.103 | -0.014 | -0.111 |
| TRIP13 (UniProt Q15645) | 0.002 | -0.472 (active) | 0.061 | -0.002 | 0.022 |
| UBL5 (UniProt Q9BZL1) | -0.027 | -0.078 | 0.065 | 0.077 | -0.049 |
| UCHL5 isoform 3 (UniProt Q9Y5K5) | 0.004 | -0.081 | 0 | -0.009 | -0.003 |
| TIMM44 (UniProt O43615) | 0.045 | 0.245 (active) | 0.015 | 0.029 | -0.026 |
| TUBB6 (UniProt K7ES63) | -0.062 | -0.414 | 0.013 | -0.164 | -0.11 |
| TJP1 isoform 2 (UniProt Q07157) | 0.029 | 0.041 | -0.035 | -0.023 | -0.043 |
| TNIK (UniProt C9J338) | 0.195 | 0.103 | -0.023 | 0.006 | -0.049 |
| TIAL1 isoform 2 (UniProt Q01085) | -0.001 | 0.041 | 0.023 | -0.049 | 0.028 |
| TGOLN2 isoform 7 (UniProt O43493) | -0.02 | 0.089 | 0.055 | -0.047 | -0.019 |
| TUBGCP3 (UniProt Q96CW5) | -0.014 | -0.459 (active) | -0.014 | 0.019 | -0.003 |
| TMEM70 (UniProt Q9BUB7) | -0.081 | 0.122 | 0.017 | -0.108 | 0.015 |
| TEX30 (UniProt Q5JUR7) | 0.035 | -0.534 (active) | 0.041 | -0.006 | 0.001 |
| TLK2 isoform 2 (UniProt Q86UE8) | 0.019 | -0.24 | 0.057 | 0.118 | -0.135 |
| UBA1 (UniProt P22314) | 0.018 | -0.371 (active) | 0.01 | -0.003 | 0.02 |

| Target | log2 fold change [1] | log2 fold change (vorinostat) | log2 fold change (silmitasertib) | log2 fold change [2] | log2 fold change (entospletinib) |
| --- | --- | --- | --- | --- | --- |
| TUBGCP4 (UniProt Q9UGJ1) | -0.11 | -0.219 (active) | 0.003 | 0.02 | 0.038 |
| TCP11L1 (UniProt Q9NUJ3) | 0 | -0.317 (active) | -0.043 | 0.006 | 0.019 |
| TMEM14C (UniProt Q9P0S9) | -0.032 | -0.018 | 0.013 | 0.058 | 0.091 |
| TMEM164 (UniProt Q5U3C3) | 0.098 | 0.463 | -0.079 | 0.274 | 0.059 |
| TMEM167B (UniProt Q9NRX6) | 0.019 | 0 | 0.009 | -0.033 | 0.031 |
| TRIM44 (UniProt Q96DX7) | 0.024 | -0.031 | 0.062 | -0.015 | -0.051 |
| TMEM263 (UniProt Q8WUH6) | 0.053 | 0.289 | -0.15 | -0.113 | -0.034 |
| TTLL12 (UniProt V9GY16) | 0.115 | 0.076 | -0.298 | 0.035 | 0.103 |
| UGDH (UniProt O60701) | 0.039 | -0.206 | 0.001 | 0.01 | -0.01 |
| TBCE (UniProt Q15813) | -0.029 | -0.27 (active) | 0.018 | -0.025 | 0.021 |
| TOR3A (UniProt Q9H497) | 0.011 | 0.048 | -0.002 | -0.016 | 0.02 |
| TPD52L2 isoform 7 (UniProt O43399) | -0.043 | 0.148 | -0.044 | -0.027 | -0.016 |
| TRA2A (UniProt Q13595) | 0.009 | 0.568 (active) | -0.151 | 0.005 | -0.102 |
| TRIM33 isoform 2 (UniProt Q9UPN9) | -0.005 | -0.393 (active) | -0.026 | -0.04 | -0.024 |
| TTMP isoform 3 (UniProt Q5BVD1) | 0.253 | 0.191 | -0.074 | 0.167 | -0.032 |
| TMOD1 (UniProt P28289) | 0.005 | -0.312 (active) | 0.02 | -0.005 | 0.01 |
| TMEM177 (UniProt Q53S58) | -0.183 | -0.012 | -0.035 | 0.034 | 0.005 |
| TRMT2A (UniProt Q8IZ69) | -0.012 | -0.366 (active) | 0.034 | -0.007 | 0.002 |
| TOE1 (UniProt Q96GM8) | -0.003 | -0.359 (active) | 0.041 | 0.002 | 0.043 |
| TMEM161B (UniProt Q8NDZ6) | -0.084 | 0.225 | 0 | 0.019 | -0.026 |
| TMPO (UniProt P42167) | 0.021 | 0.104 | 0.012 | -0.032 | -0.031 |
| TTF2 (UniProt Q9UNY4) | 0.02 | -0.317 (active) | 0.008 | -0.032 | -0.074 |
| THOC5 (UniProt Q13769) | 0.012 | -0.077 | 0.011 | 0.008 | -0.009 |
| UBXN6 (UniProt Q9BZV1) | 0.04 | -0.28 (active) | 0.018 | -0.026 | -0.009 |
| TBC1D8B (UniProt Q0IIM8) | 0.036 | 0.147 | -0.037 | 0.011 | 0.131 |
| TPM1 isoform 4 (UniProt P09493) | -0.053 | 0.052 | -0.03 | -0.041 | 0.006 |
